Assay [1] is described as follows: small molecules captured by biotinylated probe aFSTL3 – biochemical, small-molecule microarray, fluorescence 635/667, stem cell growth factor project, primary screen (AID 1064).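 Note: measures binding of the biotinylated anti-FSTL3 antibody to printed compounds.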 The following applies: higher = more signal.
Assay [2] in a line: binders from COS7 lysate, DM2A8 probe, primary screen, torsin A project, cell lysate, small-molecule microarray, fluorescence 635/667 (AID 1065). The following applies: higher = more signal, COS7 lysate expressing mutant human TOR1A.
Assay [3] can be described thus: small molecules captured by biotinylated probe aFGF2 – biochemical, small-molecule microarray, fluorescence 635/667, stem cell growth factor project, primary screen (AID 1067).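 Note: measures binding of biotinylated aFGF2 protein to printed compounds on slides; z-score merges feature fluorescence and signal-to-noise across triplicate slides.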 The following applies: higher = more signal.
Assay [4] can be described thus: small molecules captured by biotinylated probe aFGF10 – biochemical, small-molecule microarray, fluorescence 635/667, stem cell growth factor project, primary screen (AID 1071).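 Note: score merges 667 nm spot intensity and signal to noise from triplicate slides.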 Conditions: higher = more signal.
Assay [5] addresses Neurogenic locus notch homolog protein 2 (Homo sapiens) (UniProt Q04721). The experiment in a line: small molecules binding Notch2 protein – biochemical, small-molecule microarray, 635 nm fluorescence, stem cell growth factors, primary screen (AID 1073). The following applies: higher = more signal.
Assay [6] deals with Pro-neuregulin-1, membrane-bound isoform (Homo sapiens) (UniProt Q02297). The experiment in a line: small molecules binding neuregulin-1 protein – biochemical, small-molecule microarray, fluorescence 635/667, psychiatric disease protein project, primary screen (AID 1075).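 Note: score combines 667 nm spot fluorescence with signal to noise.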 The following applies: NRG1 binding, 635 nm fluorescence, higher = more signal.
Chain of Pro-neuregulin-1, membrane-bound isoform (Homo sapiens) (Q02297 whole entry, looked up, the tested form may be a part, canonical isoform): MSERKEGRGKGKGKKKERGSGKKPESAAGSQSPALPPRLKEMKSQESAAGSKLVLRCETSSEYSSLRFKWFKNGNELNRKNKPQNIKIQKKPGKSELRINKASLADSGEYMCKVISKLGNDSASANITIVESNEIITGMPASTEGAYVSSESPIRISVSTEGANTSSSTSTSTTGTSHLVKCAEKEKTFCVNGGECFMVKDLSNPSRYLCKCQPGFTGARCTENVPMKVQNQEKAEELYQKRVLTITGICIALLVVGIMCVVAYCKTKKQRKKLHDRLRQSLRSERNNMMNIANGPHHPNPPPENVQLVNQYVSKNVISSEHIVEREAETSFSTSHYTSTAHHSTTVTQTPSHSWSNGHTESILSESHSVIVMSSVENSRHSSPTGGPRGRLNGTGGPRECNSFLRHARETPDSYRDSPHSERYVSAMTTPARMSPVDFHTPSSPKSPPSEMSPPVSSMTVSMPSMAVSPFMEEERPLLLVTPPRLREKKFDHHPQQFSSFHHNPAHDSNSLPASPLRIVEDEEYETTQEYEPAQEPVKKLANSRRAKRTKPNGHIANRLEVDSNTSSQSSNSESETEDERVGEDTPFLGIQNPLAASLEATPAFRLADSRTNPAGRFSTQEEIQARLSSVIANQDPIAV
Assay [7] has as its system Neuregulin-1 EGF-like domain. The experiment in a line: small molecules binding NRG1 EGF domain – biochemical, small-molecule microarray, 635 nm fluorescence, primary screen (AID 1081).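 Note: binding of the protein to compounds printed on small-molecule microarray slides.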 Conditions: higher = more signal.
The nature of assay [8]: FRG1 expression reporter modulators in myotubes – cell-based, C2C12 myotubes, firefly/Renilla luciferase, luminescence, FRG1 inhibition for FSHD, primary screen (AID 1084). Conditions: FRG1 promoter luciferase, higher = more signal, called active from +8 up or from −8 down.
Assay [9] in a line: small molecules captured by biotinylated probe aFST – biochemical, small-molecule microarray, fluorescence 635/667, stem cell growth factor project, primary screen (AID 1086).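 Note: score merges 667 nm fluorescence with signal-to-noise of each printed compound spot.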 The following applies: higher = more signal.
Assay [10] in a line: binders of probe aHhip on microarray, primary screen, stem cell growth factor project, biochemical, small-molecule microarray, fluorescence 635/667 (AID 1087).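 Note: score merges spot fluorescence at 667nm with spot signal to noise ratio.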 Conditions: higher = more signal.
Assay [11] deals with PRMT1 (protein arginine N-methyltransferase 1). In words: small molecules binding arginine methyltransferase PRMT1 – biochemical, small-molecule microarray, 635 nm fluorescence, primary screen (AID 1088).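 Note: binding of Prmt1 protein to compounds spotted on small-molecule microarray slides.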 Conditions: higher = more signal.
Assay [12] is described as follows: growth effects on S. cerevisiae YJM789 – YJM789 clinical isolate, OD600, 24 h, basal, primary screen (AID 1089).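 Note: growth of clinical yeast isolate S. cerevisiae YJM 789 seeded 1000 cells per well; test concentration not given here.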 The following applies: higher = more signal, called active from +8 up or from −8 down.
Assay [13] in a line: S. pombe growth modifiers, basal conditions – strain 972, OD600, 24 h, no modulator, primary screen (AID 1090).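 Note: basal condition with compound alone and no growth modifier present; test concentration not given here.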 Conditions: S. pombe 972 growth, higher = more signal, called active from +8 up or from −8 down.
Assay [14] is described as follows: budding yeast growth modifiers under rapamycin – strain BY4716, OD600, 96 h, primary screen (AID 1091). Note: test concentration not given here. Conditions: S. cerevisiae BY4716 + rapamycin, higher = more signal, called active from +8 up or from −8 down.
In assay [15] the target is Torsin-1A-interacting protein 2 (Homo sapiens) (UniProt Q8NFQ8). The experiment in a line: small molecules binding lysate-expressed LULL1 – cell lysate, human LULL1 lysate, 635/667 nm fluorescence, primary screen (AID 1092).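 Note: probe is lysate of COS7 cells overexpressing human LULL1; score merges per-feature 667 nm fluorescence with signal-to-noise.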 Conditions: small-molecule microarray, hLULL1 lysate binding, 635 nm fluorescence; higher = more signal.
Chain of Torsin-1A-interacting protein 2 (Homo sapiens) (Q8NFQ8 whole entry, looked up): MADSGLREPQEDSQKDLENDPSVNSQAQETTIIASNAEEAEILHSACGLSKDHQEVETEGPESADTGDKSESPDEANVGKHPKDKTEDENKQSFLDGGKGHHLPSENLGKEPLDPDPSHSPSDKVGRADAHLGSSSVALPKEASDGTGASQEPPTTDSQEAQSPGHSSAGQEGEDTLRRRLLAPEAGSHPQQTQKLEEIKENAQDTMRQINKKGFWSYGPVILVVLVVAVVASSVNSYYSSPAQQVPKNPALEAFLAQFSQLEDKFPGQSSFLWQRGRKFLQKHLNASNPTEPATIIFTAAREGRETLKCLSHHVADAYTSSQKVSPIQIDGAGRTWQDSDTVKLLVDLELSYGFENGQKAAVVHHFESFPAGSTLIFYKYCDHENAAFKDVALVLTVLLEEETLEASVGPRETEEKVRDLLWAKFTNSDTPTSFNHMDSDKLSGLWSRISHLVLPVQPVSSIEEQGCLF
Assay [16] can be described thus: optical density change of DRC41 E. coli – strain DRC41, OD650, 24 h, E. coli filamentation project, primary screen (AID 1093).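 Note: MC1000 strain lacking acrAB efflux and sulA so SOS filamentation is blocked; test concentration not given here.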 The following applies: E. coli DRC41 growth, higher = more signal, called active from +8 up or from −8 down.
The nature of assay [17]: probe aLefty2 binding to arrayed compounds – biochemical, biotinylated probe, 635/667 nm fluorescence, primary screen (AID 1094).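 Note: score merges spot fluorescence near 667 nm with spot signal-to-noise ratio.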 The following applies: small-molecule microarray, higher = more signal.
Assay [18] deals with Noggin (protein binding on small-molecule microarray). In words: small molecules binding Noggin protein – biochemical, 635/667 nm fluorescence, primary screen (AID 1095).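 Note: score merges 667 nm feature fluorescence with signal to noise over triplicate slides.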 The following applies: 635 nm fluorescence, higher = more signal.
For assay [19], the target named is Neurogenic locus notch homolog protein 3 (Homo sapiens) (UniProt Q9UM47). The experiment in a line: small molecules binding NOTCH3 protein – biochemical, 635/667 nm fluorescence, primary screen (AID 1096). The following applies: small-molecule microarray, 635 nm fluorescence, higher = more signal.
The nature of assay [20]: probe aEGFR binding to arrayed compounds – biochemical, biotinylated probe, 635/667 nm fluorescence, primary screen (AID 1097).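 Note: probe is a biotinylated anti-EGFR antibody binding compounds printed on slides; score combines fluorescence near 667 nm and signal to noise of each spot.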 The following applies: small-molecule microarray, higher = more signal.

Activity calls are given as the source filed them.

Chain of Neurogenic locus notch homolog protein 2 (Homo sapiens) (Q04721 whole entry, looked up, canonical isoform): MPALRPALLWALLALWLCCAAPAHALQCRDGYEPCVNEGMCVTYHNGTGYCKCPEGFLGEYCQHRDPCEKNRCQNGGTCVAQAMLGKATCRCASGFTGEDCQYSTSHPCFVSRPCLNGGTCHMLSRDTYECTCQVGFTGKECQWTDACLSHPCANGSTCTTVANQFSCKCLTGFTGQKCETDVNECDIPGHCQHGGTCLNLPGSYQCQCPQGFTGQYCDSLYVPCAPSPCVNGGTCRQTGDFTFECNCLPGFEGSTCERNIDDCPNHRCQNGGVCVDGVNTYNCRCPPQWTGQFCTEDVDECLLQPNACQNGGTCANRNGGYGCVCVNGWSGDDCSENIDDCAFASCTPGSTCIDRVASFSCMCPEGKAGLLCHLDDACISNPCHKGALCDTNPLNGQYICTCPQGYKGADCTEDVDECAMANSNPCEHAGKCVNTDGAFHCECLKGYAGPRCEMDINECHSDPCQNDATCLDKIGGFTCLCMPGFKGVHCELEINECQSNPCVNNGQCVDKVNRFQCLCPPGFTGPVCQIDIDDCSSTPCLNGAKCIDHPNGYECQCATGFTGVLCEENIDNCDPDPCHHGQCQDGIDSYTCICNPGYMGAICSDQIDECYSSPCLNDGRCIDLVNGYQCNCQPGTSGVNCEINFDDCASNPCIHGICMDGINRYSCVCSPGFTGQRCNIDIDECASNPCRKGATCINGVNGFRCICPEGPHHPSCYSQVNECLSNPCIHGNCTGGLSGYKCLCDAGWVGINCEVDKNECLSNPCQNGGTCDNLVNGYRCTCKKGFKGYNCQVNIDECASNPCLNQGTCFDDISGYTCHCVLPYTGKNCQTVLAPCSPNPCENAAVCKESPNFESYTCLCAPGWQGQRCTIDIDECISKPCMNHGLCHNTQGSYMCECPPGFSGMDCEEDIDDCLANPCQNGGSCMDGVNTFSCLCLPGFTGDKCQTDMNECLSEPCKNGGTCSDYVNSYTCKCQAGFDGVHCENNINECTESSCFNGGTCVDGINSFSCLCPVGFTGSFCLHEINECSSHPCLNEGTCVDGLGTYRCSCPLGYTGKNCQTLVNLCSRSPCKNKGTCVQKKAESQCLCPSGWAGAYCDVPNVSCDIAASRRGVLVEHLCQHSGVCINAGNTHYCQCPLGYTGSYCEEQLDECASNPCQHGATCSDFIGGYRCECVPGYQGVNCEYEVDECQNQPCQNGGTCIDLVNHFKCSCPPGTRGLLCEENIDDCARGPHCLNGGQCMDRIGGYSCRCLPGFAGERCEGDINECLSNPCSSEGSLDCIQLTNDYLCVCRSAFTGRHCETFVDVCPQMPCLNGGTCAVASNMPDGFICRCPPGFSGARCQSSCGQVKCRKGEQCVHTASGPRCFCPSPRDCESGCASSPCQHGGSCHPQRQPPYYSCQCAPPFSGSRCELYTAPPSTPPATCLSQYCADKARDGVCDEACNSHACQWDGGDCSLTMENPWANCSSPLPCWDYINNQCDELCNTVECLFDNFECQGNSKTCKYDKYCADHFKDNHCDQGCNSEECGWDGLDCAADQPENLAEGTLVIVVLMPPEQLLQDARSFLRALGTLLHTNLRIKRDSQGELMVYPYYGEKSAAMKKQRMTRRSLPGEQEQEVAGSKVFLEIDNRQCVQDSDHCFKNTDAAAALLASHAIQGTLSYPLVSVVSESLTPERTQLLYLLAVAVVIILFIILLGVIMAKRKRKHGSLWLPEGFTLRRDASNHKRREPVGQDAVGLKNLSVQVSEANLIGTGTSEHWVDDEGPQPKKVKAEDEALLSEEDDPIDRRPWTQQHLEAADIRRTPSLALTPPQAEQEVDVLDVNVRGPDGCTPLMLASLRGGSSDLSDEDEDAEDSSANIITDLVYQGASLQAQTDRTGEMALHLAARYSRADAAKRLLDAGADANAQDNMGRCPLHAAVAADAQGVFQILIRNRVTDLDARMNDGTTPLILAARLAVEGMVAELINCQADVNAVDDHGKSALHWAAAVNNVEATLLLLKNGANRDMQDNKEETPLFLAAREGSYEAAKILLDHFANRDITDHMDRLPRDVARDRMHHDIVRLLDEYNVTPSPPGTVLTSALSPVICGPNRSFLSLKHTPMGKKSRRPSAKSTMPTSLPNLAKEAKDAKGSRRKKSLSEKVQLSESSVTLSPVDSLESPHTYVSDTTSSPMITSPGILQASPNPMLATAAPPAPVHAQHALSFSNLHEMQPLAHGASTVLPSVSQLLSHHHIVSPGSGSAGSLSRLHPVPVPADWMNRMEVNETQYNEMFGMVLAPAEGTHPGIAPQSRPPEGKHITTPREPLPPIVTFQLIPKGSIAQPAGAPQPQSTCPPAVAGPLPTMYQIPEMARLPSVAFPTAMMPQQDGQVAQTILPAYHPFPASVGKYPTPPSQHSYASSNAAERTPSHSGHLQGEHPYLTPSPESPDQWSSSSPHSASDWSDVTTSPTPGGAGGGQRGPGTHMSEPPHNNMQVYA

`CC(C)(C)OC(=O)CC[C@]1(C(N)=O)N=C(c2ccc(OCCCO)cc2)O[C@H]1c1ccccc1N=[N+]=[N-]`: the composite z-score in assay [1] was 0.365; in [2], -0.434; in assay [3], -0.0088; in [4], 0.396; in [5] it was 0.9; in [6] it was 1.73. For the same compound, the composite z-score was 1.48 in assay [7]; 0.616 in assay [9]; 0.213 in assay [10]; 0.138 in assay [11]; 2.75 in assay [15]; 0.0598 in assay [17]. Moreover, the figures for the composite z-score in assay [18], in [19] and in assay [20] were -0.165, 0.206 and 0.141, respectively. Also, the z-score in assay [8] is 6.25 (inactive); in [12], 1.37 (inactive); in assay [13], 0.138 (inactive); in assay [14], 0.467 (inactive); in assay [16] it was 0.626 (inactive).

`[N-]=[N+]=NCc1ccccc1[C@H]1OC(c2ccc(OCCCO)cc2)=N[C@@]1(CCS(=O)(=O)c1ccccc1)C(=O)O`: the composite z-score is 0.0191 in [1]; 0.401 in [2]; -0.0087 in [3]; 0.135 in assay [4]; 1.21 in assay [5]; 1.01 in assay [6]. Besides, the composite z-score is 0.19 in assay [7]; 0.785 in [9]; 0.0881 in [10]; 0.0361 in assay [11]; 3.11 in assay [15]; 0.021 in assay [17]. The composite z-score was -0.482 in assay [18], 0.253 in [19] and -0.067 in assay [20]. The z-score in assay [8] is 6.44 (inactive); in assay [12], -0.791 (inactive); in [13] it was -0.155 (inactive); in assay [14], -0.814 (inactive); in [16], 0.32 (inactive).

Consider `C=CCNC(=O)[C@H]1[C@@H]2C(=O)O[C@@H](c3ccccc3)[C@@H](c3ccccc3)N2[C@@H](c2ccc(OCCO)cc2)[C@]12C(=O)N(C(=O)OCCOC)c1ccc(C#CCNC(N)=O)cc12`, for which the composite z-score is 0.141 in assay [1]; 0.275 in assay [2]; -0.399 in assay [3]; 0.474 in assay [4]; 1.41 in [5]; 0.491 in assay [6]. Moreover, the composite z-score is 0.778 in assay [7]; 0.942 in [9]; -0.246 in assay [10]; 1.55 in assay [11]; 1.97 in [15]; 0.247 in assay [17]. For the same compound, the composite z-score came to 1.84 in assay [18], 1.11 in assay [19] and 0.0173 in [20]. Besides, the z-score in assay [8] was -0.988 (inactive); in assay [12] it was 1.91 (inactive); in assay [13], 0.996 (inactive); in [14] it was 4.55 (inactive); in [16], -0.121 (inactive).

With `CN(C)CCCCCCNC(=O)[C@@H]1C[C@@H]2C(=O)N[C@@H](CCCC[N+](C)(C)C)C(=O)N2[C@@H]1c1cccc(OCCO)c1`, the composite z-score was 0.516 in assay [1]; 0.869 in [2]; -0.0707 in assay [3]; -0.431 in assay [4]; -0.558 in assay [5]; -0.538 in [6]. Also, the composite z-score in assay [7] is 0.801; in assay [9], -0.516; in assay [10], -0.333; in assay [11], -0.357; in assay [15], 2.79; in assay [17], 0.141. In addition, the results for the composite z-score in [18], in assay [19] and in assay [20] were -0.349, 0.363 and -0.108, respectively. Besides, the z-score in assay [8] is 3.98 (inactive); in assay [12], -3.6 (inactive); in [13], -1 (inactive); in assay [14], -1.17 (inactive); in [16], 0.797 (inactive).

As to `COc1cc(Cc2cc3c(c(-c4ccccc4)n2)[Si](C(C)C)(C(C)C)OC3)cc(OC)c1OC`, the composite z-score in [1] was 0.13; in assay [2] it was 0.0203; in assay [3] it was -0.141; in assay [4] it was 0.305; in assay [5] it was -0.374; in [6], -0.289. Besides, the composite z-score in assay [7] is -0.683; in assay [9], 0.0647; in [10], 0.0274; in assay [11], -0.313; in assay [15], -0.501; in assay [17], -0.0991. Further, the composite z-score in assay [18] was 0.331; in assay [19], -0.108; in assay [20], -0.0864. Besides, the z-score in [8] is -0.277 (inactive); in assay [12], 0.208 (inactive); in assay [13], -0.949 (inactive); in assay [14], -0.573 (inactive); in assay [16], 1.22 (inactive).
